Only a selection was taken, and hits are over-represented in it overall.
Pf Dd2 growth: qHTS Primary assay for Inhibitors of Plasmodium falciparum Dd2 growth in vitro | P. falciparum Dd2 growth, SYBR Green, 72 h | Potency, µM (titrated, usually from 28.9 µM), inactives show at the highest dose activity, negative = inhibition, usual class: inhibitors | AID 1347417, 2020 | hit rate 4.3% among 120,000; active means well fitted inhibition curve with a large enough effect;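 further: plate controls were DMSO vehicle for no effect and reference drug for full effect; nearly all actives have a fitted effect of over 65% in size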
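Readout: SYBR Green fluorescence, 485 nm excitation, 535 nm emission, after ~16 h lysis at 37C. Before that, Dd2-infected red cells (2.5% hematocrit) grew 72 h with compound, 29 uM top final concentration.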
* hit, by the source's call; [ ] = another dose, or the depositor's remark. Potency means the concentration at half of the fitted maximal effect.

For CC(=O)N1CC(CO)C2(CCN(Cc3c[nH]c4ccccc34)CC2)C1 (configuration not stated) the results were Pf Dd2 growth 46.5%.
COCCN1CCOC[C@H]2CCN(C(=O)C(C)C)C[C@H]21 was read as Pf Dd2 growth 17.6%.
For O=C(N1C[C@H](CO)C[C@H](CN2CCCC2)C1)C1(Cn2cccn2)CC1 the results were Pf Dd2 growth -2.5%.
O=Cc1ccccc1-c1ccc(F)cc1F was read as Pf Dd2 growth 9.9%[44.1 µM].
CCN(C(=O)CN1C(=O)NC(c2ccc(Cl)cc2)C2=C1COC2=O)c1ccccc1 (configuration not stated) was read as Pf Dd2 growth -6.2%.
Cc1ccc(-n2c(SCC(=O)NCc3ccc(F)cc3)nc3c([nH]c4ccccc43)c2=O)cc1 was read as Pf Dd2 growth inactive.
O=C(NC[C@H]1OC[C@@H](NC2CCCCC2)[C@@H]1O)c1ccc(F)cc1 was read as Pf Dd2 growth inactive.
CN1Cc2cccn2CC1CNC(=O)c1ccccc1 (configuration not stated) was read as Pf Dd2 growth 11.2µM*.
O=[S+]1([O-])NC2(CCN(Cc3ccsc3)CC2)COc2ccccc21 was read as Pf Dd2 growth -15.6%.
Screening Cc1cc(C[C@@H]2COC[C@@H]2NC(=O)c2cnn(-c3ccccc3)c2)on1 returned Pf Dd2 growth 1.7%.
Screening O=C(C1CCCCCC1)N1CCC(n2cc(-c3ccccc3)nn2)CC1 returned Pf Dd2 growth -10.7%.
For Cc1ccc(C)c(S(=O)(=O)c2cn(C)c3cc(F)c(F)cc3c2=O)c1 the results were Pf Dd2 growth 9.9%.
For COC1C(=O)N(c2cccc(F)c2)C12CCN(C(=O)c1cnc(C)cn1)CC2 (configuration not stated) the results were Pf Dd2 growth -7.5%.
For OC1CCC(c2nc(C3CCOC3)n[nH]2)CC1 (configuration not stated) the results were Pf Dd2 growth 0.2%.
Screening CN1C(=O)CS(=O)(=O)C12CCN(C(=O)Cc1ccc(Cl)cc1)CC2 returned Pf Dd2 growth -29.2%.
Screening CN(C)S(=O)(=O)N1CCc2nc3cc(-c4ccccc4)[nH]n3c(=O)c2C1 returned Pf Dd2 growth -20.7%[5.79 µM].
For Cc1cccc(NC(=O)Cn2c(=O)c(-c3noc(C)n3)c3n(c2=O)CCCCC3)c1 the results were Pf Dd2 growth 21.8%.
For CCN1c2cc(C(=O)NCc3cc(F)ccc3F)ccc2C(=O)N2CCCCC21 (configuration not stated) the results were Pf Dd2 growth 3.98µM*.
For CC(C)Oc1ccccc1CN1CCc2nc(N(C)C)[nH]c(=O)c2CC1 the results were Pf Dd2 growth inactive[5.79 µM].
For COc1ccc(CCNC(=O)c2cnn(-c3ccc(F)cc3)c2C2CCN(C(=O)OC(C)(C)C)CC2)cc1OC the results were Pf Dd2 growth 7.94µM*.
`COc1cc2c(cc1OC)C(COc1ccc3c(C)cc(=O)oc3c1)N(C(=O)c1ccc(C)c(C)c1)CC2` (configuration not stated) gave Pf Dd2 growth 5.01µM*.
Screening COc1ccc(-n2nc3c(N4CCCC(C(=O)NCc5ccccc5C)C4)nnc(C)c3c2C)cc1 (configuration not stated) returned Pf Dd2 growth -5.6%.
`CC(C)NC(=O)N1CCN(C(=O)c2cccnc2)C[C@H]1C(=O)N[C@@H](CC1CCCCC1)C(N)=O` gave Pf Dd2 growth 7.9%.
`CNc1ncc(C(=O)N2CC[C@@](O)(COC)C(C)(C)C2)cn1` gave Pf Dd2 growth -14.0%.
Screening CCCCn1cc(S(=O)(=O)c2ccc(C)cc2)c(=O)c2cc(F)c(N3CCCCC3)cc21 returned Pf Dd2 growth -6.6%.
For CN(C)C[C@@H]1CN(S(C)(=O)=O)C[C@H]1NC(=O)Cc1c(F)cccc1Cl the results were Pf Dd2 growth 14.5%.
For Cc1noc(C)c1S(=O)(=O)N1CCC(N2CCCC2=O)CC1 the results were Pf Dd2 growth -3.3%[44.1 µM].
Screening Cc1sc2ccn(C)c(=O)c2c1C(=O)N1CCN(c2ccc(Cl)cc2)CC1 returned Pf Dd2 growth -22.3%.
O=C(c1ccc(Oc2ccccc2)cc1)N1CCNc2cnc(Nc3cccnc3)nc2C1 was read as Pf Dd2 growth 12.6µM*.
`Cc1ccccc1-c1cnc2[nH]cc(CC(=O)NC(C)C)c2c1` gave Pf Dd2 growth -4.5%[44.1 µM].
COc1ccccc1CNC(=O)c1c(OCC(C)C)cc(=O)n2c1CCCCC2 was read as Pf Dd2 growth inactive.
Cc1ccc(C(N)=O)cc1-c1cc(NCc2cccnc2)nc2[nH]ccc12 was read as Pf Dd2 growth -14.8%.
CCOc1ccccc1NC(=O)N1CCCC(c2noc(COc3ccccc3)n2)C1 (configuration not stated) was read as Pf Dd2 growth 5.62µM*.
Screening CCCCN(CCCC)CC(O)Cn1cc(/C=C/C(=O)c2ccccc2)c2ccccc21 (configuration not stated) returned Pf Dd2 growth 0.891µM*.
CC1CCN(c2nc3ccc(C(=O)NCc4ccccc4)cc3s2)CC1 was read as Pf Dd2 growth -27.4%.
Cc1ccc(Cl)cc1N1CCN(C(=O)c2ccc3c(c2)N(Cc2ccccc2)CCS3)CC1 was read as Pf Dd2 growth 8.91µM*.
Cc1noc(C)c1CN1CC(C(=O)NCc2ccncc2)C2(CCOCC2)C1 (configuration not stated) was read as Pf Dd2 growth -0.8%.
Screening CCN1CCC(CCNC(=O)CCC[C@@H]2[C@H]3CCCN4CCC[C@@H](CN2C(C)=O)[C@@H]34)CC1 returned Pf Dd2 growth -1.4%.
Screening O=C1COCC2(CN1Cc1cccc(OC(F)(F)F)c1)CN(c1ccccc1F)C2 returned Pf Dd2 growth 2.51µM*.
`Cc1cc(C)c2c(=O)c3c(oc2c1)C(=O)N(Cc1ccco1)C3c1ccccc1F` (configuration not stated) gave Pf Dd2 growth 37.3%.
`Cc1cc(Nc2cccc(Cl)c2)nc2ccc(NC(=O)Cc3ccc(Cl)cc3)cc12` gave Pf Dd2 growth -23.7%.
Screening CN1C(=O)c2ccccc2Sc2ccc(NC(=O)NCc3ccc(Cl)cc3)cc21 returned Pf Dd2 growth -27.2%.
`CN1CCC(N2CCN(S(=O)(=O)c3cccc(Cl)c3)CC2)C1=O` (configuration not stated) gave Pf Dd2 growth 0.4%.
Cc1cc(C)c2c(=O)cc(C(=O)Nc3sc4c(c3C(=O)NCc3cccnc3)CCCC4)oc2c1 was read as Pf Dd2 growth 26.8%.
Screening Cc1ccsc1C(=O)Nc1ccc2ncnc(N3CCCCC3)c2c1 returned Pf Dd2 growth -12.5%.
Screening C[C@@H]1CN(c2cc(C3CC(O)C3)ncn2)C[C@H](C)O1 (some centres not stated) returned Pf Dd2 growth 10.5%.
`CC(C)n1cc(CN2CCC(Oc3ccc(C(=O)NC4CCCC4)cc3Cl)CC2)cn1` gave Pf Dd2 growth -9.8%.
For CCN(CC)C(=O)[C@@H]1CCC[C@@H](NCc2cccnc2)CN(C)C(=O)C1 the results were Pf Dd2 growth 2.5%[44.1 µM].
Screening N#Cc1ccc(C(=O)N2CCC(n3cc(-c4nc(-c5ccccc5)no4)nn3)C2)cc1 (configuration not stated) returned Pf Dd2 growth inactive.
Cc1ccc(-c2noc([C@@H]3CCCN3C(=O)CCCc3ccccc3)n2)cc1 was read as Pf Dd2 growth 11.2µM*.

Screens deposited in PubChem by National Center for Advancing Translational Sciences (NCATS).
